For 39 compounds, remaining activity results are on record in PubChem BioAssay AID602143 (Vanderbilt Specialized Chemistry Center, 2011).

Values without a mark were called inactive. Calls of active or inactive are those of the source. Rule as the data show it: active = remaining activity below about 50%; inactive = the rest.

Chain of Phospholipase D2 (Homo sapiens) (O14939 whole entry, looked up): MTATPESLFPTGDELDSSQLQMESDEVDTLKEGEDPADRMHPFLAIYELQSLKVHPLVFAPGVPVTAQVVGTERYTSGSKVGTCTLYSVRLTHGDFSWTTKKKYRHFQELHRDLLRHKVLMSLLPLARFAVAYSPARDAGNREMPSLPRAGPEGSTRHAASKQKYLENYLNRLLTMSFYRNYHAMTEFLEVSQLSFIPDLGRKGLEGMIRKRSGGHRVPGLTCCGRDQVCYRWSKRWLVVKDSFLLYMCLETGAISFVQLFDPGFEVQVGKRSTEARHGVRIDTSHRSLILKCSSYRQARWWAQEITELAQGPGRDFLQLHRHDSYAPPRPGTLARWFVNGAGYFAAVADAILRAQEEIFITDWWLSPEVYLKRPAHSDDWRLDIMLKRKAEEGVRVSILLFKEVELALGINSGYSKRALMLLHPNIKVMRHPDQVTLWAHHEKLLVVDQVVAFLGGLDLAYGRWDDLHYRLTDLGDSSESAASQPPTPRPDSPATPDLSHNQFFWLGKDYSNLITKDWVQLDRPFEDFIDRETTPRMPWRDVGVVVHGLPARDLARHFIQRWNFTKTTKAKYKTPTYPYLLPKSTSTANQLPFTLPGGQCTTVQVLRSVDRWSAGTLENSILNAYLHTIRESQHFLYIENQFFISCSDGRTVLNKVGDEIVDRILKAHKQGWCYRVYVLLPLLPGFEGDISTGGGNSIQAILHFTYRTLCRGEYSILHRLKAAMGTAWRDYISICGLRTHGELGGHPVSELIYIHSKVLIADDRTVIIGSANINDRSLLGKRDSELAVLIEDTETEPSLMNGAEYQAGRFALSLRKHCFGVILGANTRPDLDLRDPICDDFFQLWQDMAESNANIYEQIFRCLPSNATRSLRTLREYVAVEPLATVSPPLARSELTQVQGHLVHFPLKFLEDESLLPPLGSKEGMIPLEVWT
Chain of Phospholipase D2 (Homo sapiens) (O14939 whole entry, looked up): as above

The test addresses Phospholipase D2 (Homo sapiens) (UniProt O14939). In words: cellular phospholipase D2 activity inhibition – cell-based, HEK293, single concentration (AID 602143).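 Also: tested at 200 nM.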 As to conditions: HEK293 cellular PLD2 activity, percent of control; hits give low values.
Regarding `CN(C)c1cccc2c(S(=O)(=O)NCCN3CCC(n4c(=O)[nH]c5ccccc54)CC3)cccc12`, the remaining activity was 112%.

As to `CN1CCC2(CCN(CCNC(=O)c3ccc4ccccc4c3)CC2)C1=O`, the remaining activity was 129%.

In the case of `C[C@@H](CN1CCC(n2c(=O)[nH]c3cc(Br)ccc32)CC1)NC(=O)c1ccc(F)cc1`, the remaining activity is 80.4%.

In the case of `O=C(NCCN1CCC2(CC1)CCN(c1ccccc1)C2=O)c1ccc2ccccc2c1`, the remaining activity is 55%.

As for `C[C@@H](CN1CCC(n2c(=O)[nH]c3ccccc32)CC1)NC(=O)C1C[C@H]1c1ccccc1` (some centres undefined), the remaining activity is 105%.

Take `O=C(c1ccc2ccccc2c1)N1CCC2(CC1)C(=O)NCN2c1ccccc1`: the remaining activity is 75.8%.

On to `O=c1[nH]c2ccccc2n1C1CCN(CCNS(=O)(=O)c2ccc(F)cc2)CC1`, for which the remaining activity was 75.9%.

Take `Cc1ccc(C(=O)NCCN2CCN(c3ccccn3)CC2)cc1`: the remaining activity is 107%.

For `O=C(NCCN1CCN(c2ccncc2)CC1)c1ccc(Cl)cc1`, the remaining activity is 116%.

As for `C[C@@H](CN1CCC(c2nc3ccc(F)cc3[nH]2)CC1)NC(=O)[C@H]1CC1c1ccccc1` (some centres undefined), the remaining activity was 92.5%.

On to `O=C(NCCN1CCC(n2c(=O)[nH]c3ccccc32)CC1)c1cc(-c2ccccc2)no1`, for which the remaining activity is 50.8%.

Consider `COc1ccc2c(c1)c(CC(=O)NCCN1CCC(n3c(=O)[nH]c4ccccc43)CC1)c(C)n2C(=O)c1ccc(Cl)cc1`, for which the remaining activity was 73.8%.

For the compound `C[C@@H](CN1CCC(n2c(=O)[nH]c3cc(-c4ccc(F)c(F)c4)ccc32)CC1)NC(=O)[C@H]1C[C@@H]1c1ccccc1`, the remaining activity was 80.4%.

Turning to `C[C@@H](CN1CCC(n2c(=O)[nH]c3cc(F)ccc32)CC1)NC(=O)c1ccc(F)c(F)c1`, the remaining activity was 85.2%.

Turning to `CN1CCC2(CCN(CCNC(=O)[C@H]3C[C@@H]3c3ccccc3)CC2)C1=O`, the remaining activity was 102%.

As to `C[C@@H](CN1CCC2(CC1)CN(S(C)(=O)=O)c1ccccc12)NC(=O)[C@H]1C[C@@H]1c1ccccc1`, the remaining activity is 109%.

As to `CCCS(=O)(=O)NCCN1CCC(n2c(=O)[nH]c3ccccc32)CC1`, the remaining activity was 64.7%.

Take `O=c1[nH]c2ccccc2n1C1CCN(CCNC(=S)Nc2ccccn2)CC1`: the remaining activity was 72.7%.

With `C[C@H](CN1CCC2(CC1)CNCc1ccccc12)NC(=O)c1ccc2ccccc2c1`, the remaining activity was 110%.

For `O=C(NCCN1CCC2(CC1)CNc1ccccc12)C1CC1c1ccccc1` (centres undefined), the remaining activity is 91.2%.

Turning to `O=C(NCCN1CCC2(CCc3ccccc32)CC1)c1cnc2ccccc2c1`, the remaining activity was 100%.

Take `O=C(c1ccc(Cl)cc1)N(CCN1CCC(n2c(=O)[nH]c3ccccc32)CC1)C(=O)c1ccc(Cl)cc1`: the remaining activity was 94.2%.

Consider `O=C(NCCN1CCC(n2c(=O)[nH]c3ccccc32)CC1)Nc1ccccc1F`, for which the remaining activity was 105%.

In the case of `O=C(N[C@@H](Cc1ccccc1)CN1CCC(n2c(=O)[nH]c3ccccc32)CC1)c1ccc2ccccc2c1`, the remaining activity was 96.7%.

As for `C[C@@H](CN1CCC(n2c(=O)[nH]c3ccccc32)CC1)NC(=O)c1ccc(Cl)c(Cl)c1`, the remaining activity is 76.3%.

As to `O=C1c2ccccc2C(=O)N1CCCN1CCC(n2c(=O)[nH]c3cc(Cl)ccc32)CC1`, the remaining activity was 74.6%.

In the case of `O=C(NCCN1CCC(n2nnc3ccccc32)CC1)c1ccc2ccccc2c1`, the remaining activity is 0.808% (active).

Turning to `CC1(C)[C@H]2CC[C@]1(CS(=O)(=O)NCCN1CCC(n3c(=O)[nH]c4ccccc43)CC1)C(=O)C2`, the remaining activity is 72.8%.

`O=C(NCCN1CCC(C(=O)NCCCN2CCOCC2)CC1)c1ccc2ccccc2c1`: the remaining activity is 125%.

For `C[C@@H](CN1CCC(n2c(=O)[nH]c3ccccc32)CC1)NC(=O)c1cc2cc(F)ccc2[nH]1`, the remaining activity is 0.758% (active).

With `O=C(NCCN1CCC(n2c(=O)[nH]c3ccccc32)CC1)C1CCCCCCCCCC1`, the remaining activity was 81.3%.

Consider `Nc1ccc(C(=O)NCCN2CCC(n3c(=O)[nH]c4ccccc43)CC2)c(F)c1`, for which the remaining activity was 60.4%.

`O=C(NCCN1CCC(n2c(=O)[nH]c3ccc(F)cc32)CC1)c1ccc(Cl)c(Cl)c1`: the remaining activity was 0% (active).

In the case of `CC(C)[C@@H](CN1CCC(n2c(=O)[nH]c3ccccc32)CC1)NC(=O)c1ccc2ccccc2c1`, the remaining activity is 73.3%.

As to `O=C(NCCN1CC=C(n2nnc3cc(C(F)(F)F)ccc32)CC1)c1cnc2ccccc2c1`, the remaining activity is 114%.

Consider `O=C(NCCN1CCN(c2ncccn2)CC1)c1ccc2ccccc2c1`, for which the remaining activity was 90.4%.

Take `O=C(NCCN1CCC(n2c(=O)[nH]c3ccccc32)CC1)c1ccc(Cc2ccccc2)cc1`: the remaining activity is 72.9%.

Regarding `O=C(NCCN1CCC(n2c(=O)[nH]c3ccccc32)CC1)C(c1ccccc1)(c1ccccc1)c1ccccc1`, the remaining activity was 93.2%.

As for `O=C(NCCN1CCC(n2c(=O)[nH]c3ccccc32)CC1)c1ccccc1-c1ccccc1`, the remaining activity was 83.4%.
